The structures appear in SMILES notation. Where “and” joins values, the source holds several entries; their conditions need not be identical. Identical values can stand only once. Inconclusive results are not listed. A structure can be active in one record and inactive in another. Calls of active or inactive are those of the source. Calls come from the whole dose curve; as a rule, active = well fitted curve in the direction sought with a large enough effect in the repeat runs; inconclusive = weak or mixed curves; inactive = no such curve, though single readings can be large; an effect the other way counts as inactive or inconclusive.

Assay [1] is described as follows: qHTS RealTime-Glo MT Cell Viability Assay in HEK293 cells - 16 hour (AID 1224872). Note: nearly all actives have a fitted effect of over 50% in size. Note: potency is the fitted concentration of half-maximal effect. Summed up: (§1)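 Quantitative high-throughput screen of the Tox21 10K library in HEK293: cells and RealTime-Glo reagents plated together, compound added at 5 h, luminescence monitored through 40 h at 37 C.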
Assay [2] can be described thus: qHTS RealTime-Glo MT Cell Viability Assay in HepG2 cells - 8 hour (AID 1224873). Note: nearly all actives have a fitted effect of over 55% in size. The gist of the method:
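HepG2 cells (600/well) mixed with RealTime-Glo MT reagent, settled 5 h at 37 C/5% CO2 before compound addition. Nonlytic NanoLuc luminescence from viable-cell prosubstrate reduction read repeatedly during 40 h treatment at 37 C.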

Assay [3] in a line: qHTS RealTime-Glo MT Cell Viability Assay in HEK293 cells - 40 hour (AID 1224874). Note: nearly all actives have a fitted effect of over 50% in size. Note: potency is the fitted concentration of half-maximal effect. Particulars: RealTime-Glo luminescence; max response: stronger effect = lower value. The gist of the method: (§2)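 Luminescence readout at each listed time point; HEK293, 600 cells/well, RealTime-Glo MT reagent added with cells; compounds pinned (23 nL in DMSO) after 5 h at 37 C; continuous culture at 37 C.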

A short description of assay [4]: A CellTox Green Cytotoxicity Assay to monitor cytotoxicity in HEK293 cells - 24 hour (AID 1224875). Note: nearly all actives have a fitted effect of over 45% in size. Note: potency is the fitted concentration of half-maximal effect. Summed up:
(§3)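 Read-out: fluorescence of a cell-impermeant cyanine dye staining DNA of dead cells, proportional to cytotoxicity. HEK293, 600 cells/well with reagent, compound (23 nL DMSO) added after 5 h; reads at 0, 8, 16, 24, 32, 40 h.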

Assay [5] is described as follows: A CellTox Green Cytotoxicity Assay to monitor cytotoxicity in HepG2 cells - 16 hour (AID 1224876). Note: nearly all actives have a fitted effect of over 45% in size. Note: potency is the fitted concentration of half-maximal effect. The gist of the method:
(§4)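 HepG2, 600 cells/well premixed w/ CellTox Green; 5 h settle, 37 C/5% CO2; pintool cpd add (DMSO); 37 C, 40 h; fluorescence read at 0, 8, 16, 24, 32, 40 h.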

Assay [6] in a line: qHTS RealTime-Glo MT Cell Viability Assay in HepG2 cells - 32 hour (AID 1224877). Note: nearly all actives have a fitted effect of over 55% in size. Summed up: (§5)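 Compound treatment began 5 h after plating HepG2 cells (600/well) with NanoLuc luciferase and prosubstrate. Plates stayed at 37 C for 40 h; luminescence was captured at six time points, 0 h through 40 h.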
The nature of assay [7]: A CellTox Green Cytotoxicity Assay to monitor cytotoxicity in HepG2 cells - 24 hour (AID 1224878). Note: nearly all actives have a fitted effect of over 45% in size. Note: potency is the fitted concentration of half-maximal effect. The gist of the method:
as §4

The nature of assay [8]: A CellTox Green Cytotoxicity Assay to monitor cytotoxicity in HepG2 cells - 40 hour (AID 1224879). Note: nearly all actives have a fitted effect of over 40% in size. Note: potency is the fitted concentration of half-maximal effect. The gist of the method: as §4
Assay [9] can be described thus: qHTS RealTime-Glo MT Cell Viability Assay in HEK293 cells - 0 hour (AID 1224880). Note: top concentration of the series differs between compounds; nearly all actives have a fitted effect of over 45% in size. Summed up:
as §2

Assay [10] can be described thus: A CellTox Green Cytotoxicity Assay to monitor cytotoxicity in HEK293 cells - 32 hour (AID 1224881). Note: nearly all actives have a fitted effect of over 40% in size. Note: potency is the fitted concentration of half-maximal effect. Summed up:
as §3

Assay [11] in a line: A CellTox Green Cytotoxicity Assay to monitor cytotoxicity in HepG2 cells - 0 hour (AID 1224882). Note: nearly all actives have a fitted effect of over 35% in size. Note: potency is the fitted concentration of half-maximal effect. Summed up:
as §4

Assay [12] is described as follows: A CellTox Green Cytotoxicity Assay to monitor cytotoxicity in HepG2 cells - 32 hour (AID 1224883). Note: nearly all actives have a fitted effect of over 50% in size. Note: potency is the fitted concentration of half-maximal effect. Summed up:
as §4

Assay [13] is described as follows: A CellTox Green Cytotoxicity Assay to monitor cytotoxicity in HEK293 cells - 8 hour (AID 1224884). Note: nearly all actives have a fitted effect of over 35% in size. Note: potency is the fitted concentration of half-maximal effect. Summed up:
as §3

A short description of assay [14]: qHTS RealTime-Glo MT Cell Viability Assay in HepG2 cells - 16 hour (AID 1224885). Note: nearly all actives have a fitted effect of over 50% in size. Summed up:
as §5

Assay [15] is described as follows: qHTS RealTime-Glo MT Cell Viability Assay in HEK293 cells - 24 hour (AID 1224886). Note: nearly all actives have a fitted effect of over 50% in size. Note: potency is the fitted concentration of half-maximal effect. The gist of the method:
as §1

Assay [16] is described as follows: qHTS RealTime-Glo MT Cell Viability Assay in HEK293 cells - 8 hour (AID 1224887). Note: nearly all actives have a fitted effect of over 50% in size. Note: potency is the fitted concentration of half-maximal effect. The gist of the method:
as §2

Assay [17] can be described thus: A CellTox Green Cytotoxicity Assay to monitor cytotoxicity in HEK293 cells - 16 hour (AID 1224888). Note: nearly all actives have a fitted effect of over 35% in size. Note: potency is the fitted concentration of half-maximal effect. Summed up:
as §3

A short description of assay [18]: qHTS RealTime-Glo MT Cell Viability Assay in HepG2 cells - 0 hour (AID 1224889). Note: nearly all actives have a fitted effect of over 50% in size. The gist of the method:
as §5

Assay [19] is described as follows: A CellTox Green Cytotoxicity Assay to monitor cytotoxicity in HepG2 cells - 8 hour (AID 1224890). Note: nearly all actives have a fitted effect of over 45% in size. Note: potency is the fitted concentration of half-maximal effect. Summed up: as §4
Assay [20] can be described thus: qHTS assay to identify small molecule antagonists of the estrogen receptor alpha (ER-alpha) signaling pathway using the BG1 cell line in the presence of 0.1 nM 17-beta-estradiol - cell viability counter screen (AID 1259241). Note: nearly all actives have a fitted effect of over 40% in size. The gist of the method:
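Estradiol-stimulated (0.1 nM) VM7Luc4E2 cells exposed to compounds 22 hr; viability measured by fluorescence of cleaved CellTiter-Fluor substrate after 30 min.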
% is set by controls: 0 for no effect and ±100 for the full control effect.

Consider `Cc1c(OCC(F)(F)F)ccnc1CS(=O)c1nc2ccccc2[nH]1` (stereo unspecified), for which the Potency in assay [1] was 19.5 µM (active) and 23.9 µM (active); in assay [3], 21.9 µM (active) and 10.7 µM (active); in [15] it was 19.5 µM (active) and 19 µM (active); in assay [16] it was 21.9 µM (active) and 23.9 µM (active). Further, the Potency result in assay [2], in assay [4], in [5], in assay [6], in assay [7] and in [8] was “inactive” throughout. In addition, the Potency entry in [9], in [10], in [11], in assay [12], in assay [13] and in [14] was “inactive” each time. For the same compound, the Potency result in assay [17], in assay [18], in [19] and in assay [20] was “inactive” in each case.

Take `C=CC(C)(CCC=C(C)C)OC(C)=O` (stereo unspecified): the Potency result in assay [1], in assay [2], in assay [4], in [5], in assay [6] and in assay [7] was “inactive” in each case. In addition, the Potency entry in [8], in [9], in assay [10], in assay [11], in assay [12] and in assay [13] was “inactive” throughout. Moreover, the Potency result in [14], in [15], in [16], in [17], in assay [18] and in assay [19] was “inactive” each time. The Potency entry in assay [20] is “inactive”. In addition, the max response in [3] was 4.78% (inactive) and 0.789% (inactive).

Consider `Nc1ccc(Cl)cc1Cl`, for which the Potency entry in assay [1], in [2], in assay [4], in assay [5], in assay [6] and in [7] was “inactive” in each case. Moreover, the Potency result in [8], in assay [9], in assay [10], in [11], in assay [12] and in assay [13] was “inactive” each time. Besides, the Potency entry in [14], in assay [15], in assay [16], in [17], in assay [18] and in assay [19] was “inactive” throughout. Also, in [20], the Potency result is “inactive”. In addition, the max response in [3] is 8.67% (inactive) and 2.84% (inactive).

As for `Cc1cc2nc3c(=O)[nH]c(=O)nc-3n(C[C@H](O)[C@H](O)[C@H](O)CO)c2cc1C`, the Potency result in [1], in [2], in [6], in assay [9], in [14] and in [15] was “inactive” in each case. Moreover, the Potency entry in assay [16] and in assay [18] was “inactive” in each case. Also, the max response in assay [3] was -7.07% (inactive) and -0.427% (inactive) and -0.0783% (inactive). Moreover, the Potency in assay [4] was 48.5 µM (active) and 40.5 µM (active) and 11.7 µM (active); in [5], 43.2 µM (active) and 40.5 µM (active) and 11.7 µM (active); in assay [7], 43.2 µM (active) and 40.5 µM (active) and 11.7 µM (active); in [8], 43.2 µM (active) and 40.5 µM (active) and 11.7 µM (active); in assay [10], 48.5 µM (active) and 45.5 µM (active) and 11.7 µM (active); in [11], 43.2 µM (active) and 40.5 µM (active) and 11.7 µM (active). In addition, the Potency in assay [12] was 43.2 µM (active) and 40.5 µM (active) and 11.7 µM (active); in assay [13], 43.2 µM (active) and 40.5 µM (active) and 11.7 µM (active); in [17], 43.2 µM (active) and 40.5 µM (active) and 11.7 µM (active); in assay [19], 43.2 µM (active) and 40.5 µM (active) and 11.7 µM (active).

In the case of `CN(C)C(=N)N=C(N)N`, the Potency entry in assay [1], in [2], in assay [4], in assay [5], in assay [6] and in assay [7] was “inactive” in each case. Further, the Potency entry in assay [8], in assay [9], in [10], in assay [11], in assay [12] and in [13] was “inactive” throughout. For the same compound, the Potency result in [14], in assay [15], in [16], in assay [17], in [18] and in assay [19] was “inactive” in each case. Moreover, the Potency entry in assay [20] was “inactive”. Also, the max response in assay [3] is 2.54% (inactive) and 1.8% (inactive).

With `NC=O`, the Potency entry in assay [1], in [2], in assay [4], in assay [5], in assay [6] and in assay [7] was “inactive” each time. The Potency entry in assay [8], in [9], in assay [10], in [11], in assay [12] and in assay [13] was “inactive” each time. The Potency entry in assay [14], in assay [15], in assay [16], in assay [17], in [18] and in [19] was “inactive” each time. The Potency entry in assay [20] was “inactive”. The max response in [3] was -1.02% (inactive) and -20.4% (inactive).

For the compound `O=CCc1ccccc1`, the Potency entry in [1], in assay [2], in assay [4], in assay [5], in [6] and in assay [7] was “inactive” throughout. The Potency entry in [8], in assay [9], in assay [10], in [11], in [12] and in assay [13] was “inactive” throughout. Also, the Potency entry in assay [14], in [15], in assay [16], in assay [17], in [18] and in [19] was “inactive” each time. Further, in assay [3], the max response is 1.86% (inactive) and -0.86% (inactive).

For the compound `c1ccc2cc(Nc3ccc(Nc4ccc5ccccc5c4)cc3)ccc2c1`, the Potency entry in [1], in [2], in assay [4], in [5], in [6] and in assay [7] was “inactive” each time. Moreover, the Potency entry in assay [9], in assay [10], in assay [11], in assay [12], in [13] and in assay [14] was “inactive” throughout. For the same compound, the Potency entry in [15], in assay [16], in assay [17], in [18] and in assay [19] was “inactive” in each case. Besides, the max response in [3] is 5.1% (inactive) and 1.69% (inactive). For the same compound, the Potency result in assay [8] was “inactive and 12.3 µM (active)”.

With `O=c1oc(=O)c2cc3c(=O)oc(=O)c3cc12`, the Potency result in assay [1], in assay [2], in assay [4], in assay [5], in assay [6] and in assay [7] was “inactive” throughout. The Potency result in [8], in assay [9], in [10], in [11], in assay [12] and in [13] was “inactive” in each case. The Potency entry in [14], in [15], in [16], in assay [17], in assay [18] and in assay [19] was “inactive” in each case. In assay [20], the Potency result is “inactive”. In assay [3], the max response was 5.31% (inactive) and 2.56% (inactive).

For the compound `Clc1nc(Cl)c(Cl)c(Cl)c1Cl`, the Potency result in [1], in assay [2], in [4], in [5], in [6] and in assay [7] was “inactive” throughout. For the same compound, the Potency result in assay [8], in assay [9], in [10], in assay [11], in [12] and in assay [13] was “inactive” in each case. The Potency entry in [14], in [15], in assay [16], in [17], in assay [18] and in [19] was “inactive” throughout. In addition, the max response in [3] was 1.46% (inactive) and 24.5% (inactive).

`c1cc(-c2ccncc2)ccn1`: the Potency entry in assay [1], in assay [2], in assay [4], in assay [5], in assay [6] and in [7] was “inactive” in each case. The Potency entry in assay [8], in assay [9], in assay [10], in [11], in assay [12] and in assay [13] was “inactive” throughout. For the same compound, the Potency entry in assay [14], in assay [15], in assay [16], in assay [17], in [18] and in assay [19] was “inactive” throughout. Further, in assay [20], the Potency result was “inactive”. Also, in [3], the max response is -8.48% (inactive) and 4.82% (inactive).

For the origin of these results see PubChem BioAssay (Tox21).
